# Screening data deposited in PubChem by several laboratories.
# Compounds with a hit are over-represented: about 2% of the library has one in this group of screens.
# GalR3 antagonist – antagonists of human GalR3; O60755; HEK293 GalR3-CNG cAMP membrane potential fluorescence; galR3 body fused to GalR1 C-terminus; inhibition, % at 3 µM; 360,000 tested, 0.44% active;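 active means inhibition above the screen-wide average plus 3 SD, cut at about 13% in these data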;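 further: forskolin and galanin both at EC90 stimulate the cells; cAMP rise reported by CNG channel membrane potential dye signal; 0% = forskolin plus galanin with DMSO and 100% = forskolin alone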
# 697 NFkB inh – inhibitors of the PMA/ionomycin-induced NF-kB reporter in 697 B cells. 330,000 tested, 0.33% active. AID 435022. 697 B-cell NF-kB luciferase reporter, 16 h. inhibition, % at 4 µM; in the data active means inhibition above about 35%
# Jurkat NFkB inh – lowers PMA/ionomycin-induced NF-kB signal in Jurkat cells; inhibition, % at 4 µM; 330,000 tested, 0.53% active; PMA/ionomycin-induced NF-kB luciferase reporter, luminescence; in the data active means inhibition above about 50%
# Gli-Sufu antag – blocks Gli-Sufu signaling in a luciferase reporter; inhibition, % at 5 µM; Sufu-KO-LIGHT fibroblasts, Gli luciferase reporter luminescence; AID 588413; 340,000 tested, 0.74% active;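 active means inhibition above about 55%, limit read from the data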;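 further: 0% = DMSO-treated cells and 100% = wells with medium but no cells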
# COUP-TFII inh – blocks human COUP-TFII nuclear receptor. P24468. HEK293T NGFI-A luciferase reporter, luminescence. inhibition, % at 8.6 µM. 370,000 tested, 0.7% active;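 active means inhibition above a per-plate cutoff, mean inhibition of test wells between control levels plus 3 SD, cut at about 38% in these data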;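 further: cells cotransfected with COUP-TFII expression vector driving the NGFI-A reporter; 0% = median of COUP-TF2 test wells and 100% = reporter-only cells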
# Target sequence (P24468 whole entry, looked up): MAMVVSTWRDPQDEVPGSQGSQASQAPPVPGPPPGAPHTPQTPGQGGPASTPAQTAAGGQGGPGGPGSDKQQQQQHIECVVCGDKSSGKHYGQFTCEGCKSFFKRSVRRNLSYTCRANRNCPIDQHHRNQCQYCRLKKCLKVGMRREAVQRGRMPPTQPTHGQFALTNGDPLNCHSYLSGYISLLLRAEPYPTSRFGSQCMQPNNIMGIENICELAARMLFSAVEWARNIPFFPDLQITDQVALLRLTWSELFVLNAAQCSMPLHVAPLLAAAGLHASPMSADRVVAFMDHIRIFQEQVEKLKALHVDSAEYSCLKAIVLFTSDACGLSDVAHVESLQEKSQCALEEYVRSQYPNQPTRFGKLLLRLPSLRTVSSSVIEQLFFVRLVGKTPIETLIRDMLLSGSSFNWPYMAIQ
# Jurkat NFkB conf – inhibitors of the PMA/ionomycin-induced NF-kB reporter in Jurkat cells, retest. shares compounds with Jurkat NFkB inh. 2,700 tested, 27% active. inhibition, % at 4 µM. AID 435020. Jurkat NF-kB luciferase, 16 h;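 active means inhibition reaching about 45% at 4 µM in either replicate, limit read from the data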;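 further: plate controls were PMA/ionomycin stimulated DMSO wells for no effect and unstimulated DMSO wells for full effect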
# Starred values were filed as active, the others as inactive; · = no result shown.
SMILES,GalR3 antagonist,697 NFkB inh,Jurkat NFkB inh,Gli-Sufu antag,COUP-TFII inh,Jurkat NFkB conf
COC(=O)c1nn(-c2ccc3c(c2)CCN3C(C)=O)cc1O,-5,10,53*,30,9,67*
O=C(O)CSc1nc2ccccc2o1,-4,-12,-12,5,-11,·
Cc1cccc(NC(=O)CSc2ncnc3sc4c(c23)CCCC4)c1,·,·,·,·,-12,·
COc1ccc(/C=N/Nc2ncccc2[N+](=O)[O-])c(OC)c1,-4,-171,-157,-93,-10,1
COc1ccccc1NC(=S)N(Cc1ccco1)Cc1cc2cc(C)c(C)cc2[nH]c1=O,1,-17,67*,7,-2,5
CCOC(=O)c1[nH]c(C)c(C(=O)Nc2ccccc2F)c1C,-7,-77,52*,-11,-16,13
Cn1nnc2cc(C(=O)Nc3ccc4ccccc4c3)ccc21,-2,-166,-163,-66,-49,-67
COc1ccc(CCNc2nnc(Sc3nnnn3-c3ccccc3)s2)cc1OC,-6,-130,77*,36,-69,55*
COc1ccc2nc(C)cc(Nc3ccc(N4CCOCC4)cc3)c2c1,-5,-3,-36,11,-1,·
Cc1cnc(NC(=O)CSc2ccc(Cl)cc2)s1,2,9,-7,3,-5,·
Cc1cccc(N2CCN(C(=O)COc3cc4oc(=O)cc(C)c4cc3Cl)CC2)c1C,0,-26,54*,-8,4,8
CCOc1ccc(/C=C/C(O)=C2/C(=O)NC3(C)CC2c2ccccc2O3)cc1OC (stereo not given),-3,-8,64*,12,-3,-15
CN(C)CCCNc1nc(-c2ccccc2)nc2ccccc12,-2,-10,-15,3,-4,·
CC1(C)Cc2c(sc(NC(=O)COc3cccc4ccccc34)c2C#N)C(C)(C)N1,-3,-17,87*,2,-28,62*
COC(=O)c1cn(NC(=O)c2cc([N+](=O)[O-])ccc2F)c(=O)c2ccccc12,-3,-103,97*,24,28,90*
C[N+](C)(CCOc1ccccc1)Cc1ccccc1,-2,·,·,10,10,·
C[C@H]1[C@@H](O)CC[C@@]23CCCN2C(=O)CCC[C@@H]13,·,·,·,·,13,·
Cc1ccc(S(=O)(=O)N2CCCCC2CCNC(=O)C(=O)NCCc2ccco2)cc1 (stereo not given),2,-15,60*,0,5,25
COc1ccc(C2=NOC(C(=O)NCc3ccc(F)cc3)C2)cc1OC (stereo not given),·,27,78*,44,·,58*
O=C(CCN1C(=O)c2ccccc2S1(=O)=O)Nc1cc(Cl)ccc1Cl,0,-21,3,4,16,·
C=CCNC(=O)NCC1CCN(Cc2ccc(OC)cc2)CC1,·,·,·,·,12,·
Cc1ccccc1S(=O)(=O)Nc1nc2ccccc2nc1N1CCc2ccccc2C1,-9,-135,-166,-15,-4,-90
CN(C)c1ncnc2c1ncn2C1OC(CO)C(O)C1O (stereo not given),0,-104,35,-2,-20,·
CCN(CC)S(=O)(=O)c1ccc(-c2cn3cc(Cl)ccc3n2)cc1,-5,-49,-8,5,-19,·
CCCN1CCC(=NNc2ccc(S(=O)(=O)N3CCOCC3)cc2[N+](=O)[O-])CC1,5,-12,64*,48,-8,2
SMILES,GalR3 antagonist,697 NFkB inh,Jurkat NFkB inh,Gli-Sufu antag,COUP-TFII inh,Jurkat NFkB conf
COC(=O)[C@H](CC(C)C)N(Cc1cn(CC2CCCCC2)nn1)S(=O)(=O)c1ccc(F)cc1Br,·,·,·,·,4,·
O=C(/C=C/c1ccccn1)c1cc(Cl)cc(Cl)c1O,2,-11,67*,10,20,29
CCc1ccc(/C=N/NC(=O)c2cc(-c3ccncc3)nc3ccccc23)s1,-3,-75,63*,22,-23,50*
O=C(O)c1ccc(NC2=C/C(=N/S(=O)(=O)c3cccs3)c3ccccc3C2=O)cc1,-4,·,·,·,0,·
C[C@H]1[C@@H](NC(=O)c2cccc(C(F)(F)F)c2)CC[C@@]23CCCN2C(=O)CCC[C@@H]13,·,·,·,·,-1,·
CCOC(=O)c1[nH]c(C)c(C(=O)OCC(=O)NC(C)c2ccc(F)cc2)c1C (stereo not given),-6,-69,60*,-7,17,51*
COC(=O)[C@]12C[C@H](CC(=O)NCc3cccs3)C(=O)N(Cc3cccc4ccccc34)C1=C[C@H](COCc1ccccc1)O[C@@H]2C,·,·,·,·,19,·
CC(=O)N1CCc2cc(S(=O)(=O)N3c4ccccc4CC3C)ccc21 (stereo not given),-10,-72,53*,0,-8,18
CC(C)Oc1ccc(C(=O)NC2CCCCC2)cc1,2,-81,-80,-62,-45,·
COc1cccc(C(=O)n2ccc3ccc(-c4ccc5ccn(Cc6ccc(C#N)cc6)c5c4)cc32)c1,·,·,·,·,-20,·
COC(=O)c1cc(-c2ccccc2OC)c(=O)n2c1CCC2,·,·,·,·,17,·
Fc1ccc(-c2cn3cc(C(F)(F)F)cc(Cl)c3n2)cc1,-3,-172,-189,-124,-59,-146
Cc1ccc(NCCN(C)C)c2c(=O)c3cc(O)ccc3sc12,-7,·,·,66*,-94,·
COc1ccc(C(=O)NN/C(=N/S(=O)(=O)c2ccc(C)cc2)c2ccccc2)cc1,-4,-192,-181,-91,-28,-107
C[C@H](O)[C@@H]1CN2CCc3c([nH]c4cccc(-c5ccccc5)c34)[C@@H]2C[C@@H]1N(C)C(=O)c1ccco1,·,·,·,·,-4,·
O=C(Nc1ccc2c(c1)CCC2)c1ccccc1Br,-3,-209,-176,-114,-76,-103
COc1nc(-c2ccccc2)cc(-c2ccc3c(c2)OCO3)c1C#N,-3,-29,57*,43,10,11
COc1ccccc1NC(CC(=O)c1ccccc1)C(=O)OCC(=O)c1ccc(Br)cc1 (stereo not given),1,-185,-163,-19,-60,-60
CC(CCc1ccc(O)cc1)NCCC(c1ccccc1)c1ccccc1 (stereo not given),-14,-13,-4,18,-3,·
COc1cc([C@@H]2c3cc4c(cc3[C@@H](O[C@@H]3O[C@@H]5CO[C@@H](C)O[C@H]5[C@H](O)[C@H]3O)[C@H]3COC(=O)[C@H]23)OCO4)cc(OC)c1O,-4,-213,48,82*,-53,·
COC(=O)CSc1nsc(SCC(=O)OC)n1,-5,-46,62*,2,-6,10
Fc1ccc(-n2nnc(-c3cccnc3Cl)n2)cc1,-2,-152,-152,-115,-46,-76
CCOc1ccc(NC(=O)CCCOc2cc(=O)n(C)c3ccccc23)cc1,-3,32,-3,7,-4,·
COC(=O)c1cc(OC)c(OC)cc1NC(=S)NC(=O)c1ccco1,2,-18,85*,19,0,-2
CCOc1ccc2nc3cc(NCc4ccc(OC)cc4)ccc3c(N)c2c1,·,-29,100*,64*,·,15
Cc1nc2ccccn2c1-c1csc(Nc2cccc(O)c2)n1,-4,·,·,7,9,·
COc1cc(/C=C/C(=O)c2ccc([N+](=O)[O-])o2)ccc1O,-5,-44,71*,-3,-16,47*
